Assay results: the supplement of paper PMC10646978
± gives the standard deviation.

What was measured:
Settings in all cases: modulator concentration 10 µM
[1] = tested on: RAW-Dual (murine macrophage reporter line); test: NF-kB reporter (SEAP) activity fold change vs agonist alone; higher = enhanced NF-kB activity
Procedure, shortened: (§1)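 In 384-well plates holding 50 000 RAW-Dual murine macrophage reporter cells per well, compound at 10 μM final was pre-incubated for 1 hour at 37 °C, after which a PRR agonist was added overnight. Supernatant SEAP read with QUANTI-Blue at 620 nm absorbance reported NF-κB, and Lucia luciferase read with QUANTI-Luc luminescence reported IRF. Fold change values come from dividing each reporter signal by the mean of agonist-only control wells on the same plate, averaged over replicate plates with propagated errors.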

[2] = tested on: RAW-Dual (murine macrophage reporter line); test: IRF reporter (Lucia luciferase) activity fold change vs agonist alone; higher = enhanced IRF activity
Procedure, shortened: as §1

[3] = tested on: RAW-Dual (murine macrophage reporter line); test: viability score (confluency relative to resting cells, overnight) (fraction); higher = more viable, active = viable (0.7 or more)
Procedure, shortened: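 RAW-Dual macrophages in 384-well plates were treated overnight with compound at 10 μM final. IncuCyte imaging recorded confluency, and IncuCyte software built two confluency masks across every imaged well. The viability score expresses confluency relative to resting cells and was judged against a cutoff, which a compound met only if both masks exceeded 70% of resting cells.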

[4] = agonist: CpG ODN 1826 0.5 ug/mL

Structure (SMILES) | NF-kB reporter [1, 4] | NF-kB reporter ([1]; agonist: LPS 0.1 ug/mL) | NF-kB reporter ([1]; agonist: MPLA […]) | IRF reporter ([2]; agonist: 3'3'-cGAMP 10 ug/mL) | IRF reporter ([2]; agonist: LPS 0.1 ug/mL) | IRF reporter ([2]; agonist: MPLA […]) | viability score [3]
NC(=O)c1cc(NC(=O)c2ccc(Cl)c(Cl)c2)cc(C(N)=O)c1 | 1.15 ± 0.073 | 1.04 ± 0.13 | 1.01 ± 0.048 | 0.88 ± 0.032 | 0.943 ± 0.048 | 0.964 ± 0.096 | 0.997 (active)
CC(NCCc1c[nH]c2ccccc12)=C1C(=O)c2ccccc2C1=O | 0.972 ± 0.081 | 0.979 ± 0.11 | 1.15 ± 0.05 | 0.425 ± 0.027 | 0.989 ± 0.033 | 1.28 ± 0.11 | 0.991 (active)
CC(=O)OCCN(CCOC(C)=O)c1c(C)[nH]c(=O)[nH]c1=O | 0.864 ± 0.067 | 0.809 ± 0.079 | 0.994 ± 0.089 | 0.976 ± 0.05 | 1.52 ± 0.093 | 1.7 ± 0.17 | 1.02 (active)
CSc1cc(C=NO)c(SC)s1 | 0.874 ± 0.08 | 0.799 ± 0.1 | 0.886 ± 0.085 | 0.713 ± 0.043 | 0.975 ± 0.15 | 1.01 ± 0.27 | 0.285 (inactive)
Clc1ccc(CN2CCN(CCn3ccnc3-c3ccccc3)CC2)cc1 | 0.584 ± 0.055 | 1.29 ± 0.12 | 1.37 ± 0.2 | 0.841 ± 0.042 | 1.27 ± 0.086 | 1.13 ± 0.22 | 0.993 (active)
COC(=O)C1=C(C)NC(C)=C(C(=O)OC(C)C)C1c1cccc2nonc12 (configuration not stated) | 0.79 ± 0.062 | 0.942 ± 0.073 | 1.11 ± 0.096 | 0.645 ± 0.04 | 1.08 ± 0.07 | 0.967 ± 0.14 | 1 (active)
CC(C)NC(=O)CCn1c(=O)c2cc(Cl)ccc2n2c(SCc3ccc(F)cc3)nnc12 | 0.992 ± 0.077 | 1.01 ± 0.093 | 1.1 ± 0.06 | 1.02 ± 0.056 | 1.15 ± 0.19 | 1.41 ± 0.39 | 0.964 (active)
Cc1cccc(C(=O)N2CCCC(c3nnc(CC(C)(C)C)o3)C2)c1 (configuration not stated) | 0.877 ± 0.037 | 0.942 ± 0.16 | 1.35 ± 0.08 | 0.924 ± 0.043 | 1.33 ± 0.3 | 1.36 ± 0.47 | 0.944 (active)
CC(COc1ccccc1)N(CCCl)Cc1ccccc1.Cl (configuration not stated) | 0.328 ± 0.025 | 0.177 ± 0.015 | 0.355 ± 0.012 | 0.053 ± 0.0051 | 0.0504 ± 0.0018 | 0.0594 ± 0.011 | 0.186 (inactive)
Ic1ccc2c3ccc(I)cc3c3[nH]c(-c4ccccc4)nc3c2c1 | 1.03 ± 0.094 | 1.07 ± 0.14 | 1.11 ± 0.042 | 0.814 ± 0.054 | 1.05 ± 0.1 | 1.31 ± 0.19 | 0.995 (active)
CCOc1nc2cccc(C(=O)O)c2n1Cc1ccc(-c2ccccc2-c2nnn[nH]2)cc1 [Prestw-1258] | 1.29 ± 0.26 | 1.16 ± 0.11 | 0.925 ± 0.074 | 0.918 ± 0.029 | 0.914 ± 0.093 | 1.14 ± 0.14 | 0.995 (active)
CN1CCN(C(=O)N2CCC3(CC2)CC3(F)F)CC1 | 1.1 ± 0.07 | 0.939 ± 0.12 | 0.974 ± 0.025 | 0.894 ± 0.035 | 0.914 ± 0.086 | 0.815 ± 0.086 | 0.996 (active)
COc1ccc(C2=NN(C(=O)c3ccc(Br)cc3)C(c3nc4ccccc4[nH]3)C2)cc1 (configuration not stated) | 0.994 ± 0.087 | 1.1 ± 0.12 | 0.867 ± 0.07 | 0.92 ± 0.049 | 1.16 ± 0.092 | 1.1 ± 0.34 | 0.986 (active)
COC(=O)C1=CN(CC2CCCO2)C=C(C(=O)OC)C1c1ccccc1Br (configuration not stated) | 1.08 ± 0.23 | 0.956 ± 0.094 | 1.01 ± 0.11 | 0.956 ± 0.032 | 1.18 ± 0.21 | 1.05 ± 0.11 | 0.726 (active)
CCOC(=O)c1ccccc1NC(=O)CN(c1cc(C)ccc1OC)S(C)(=O)=O | 1.05 ± 0.097 | 1.03 ± 0.068 | 0.994 ± 0.047 | 1.01 ± 0.21 | 1.05 ± 0.11 | 1 ± 0.2 | 1 (active)
COc1ccnc(CS(=O)c2nc3ccc(OC(F)F)cc3[nH]2)c1OC (configuration not stated) | 1.18 ± 0.16 | 0.901 ± 0.1 | 0.879 ± 0.053 | 0.901 ± 0.056 | 1.07 ± 0.11 | 1.15 ± 0.15 | 0.999 (active)
Oc1ccc(C=Cc2cc(O)cc(O)c2)cc1 | 0.984 ± 0.074 | 0.848 ± 0.042 | 1.23 ± 0.029 | 0.493 ± 0.028 | 0.48 ± 0.087 | 0.403 ± 0.084 | 0.904 (active)
CN1CCN(c2nc(C3=C(c4c[nH]c5ccccc45)C(=O)NC3=O)c3ccccc3n2)CC1 | 0.748 ± 0.034 | 0.961 ± 0.081 | 1.21 ± 0.071 | 0.798 ± 0.041 | 1.14 ± 0.24 | 1.17 ± 0.32 | 0.988 (active)
O=C1c2ccc(-c3ccc4c(c3)C(=O)N(CCO)C4=O)cc2C(=O)N1CCO | 0.94 ± 0.078 | 1.03 ± 0.063 | 0.912 ± 0.1 | 0.934 ± 0.048 | 1.33 ± 0.09 | 1.24 ± 0.3 | 1 (active)
O=C(OC1Cc2c(O)cc(O)cc2OC1c1cc(O)c(O)c(O)c1)c1cc(O)c(O)c(O)c1 (configuration not stated) | 0.321 ± 0.094 | 1.04 ± 0.083 | 1.02 ± 0.092 | 0.822 ± 0.029 | 1.13 ± 0.22 | 1.06 ± 0.1 | 1.01 (active)
COc1cc(C(=O)O)ccc1NC(=O)[C@@H]1N[C@@H](CC(C)(C)C)[C@](C#N)(c2ccc(Cl)cc2F)[C@H]1c1cccc(Cl)c1F | 0.35 ± 0.03 | 0.513 ± 0.052 | 0.679 ± 0.058 | 0.608 ± 0.053 | 1.02 ± 0.21 | 0.952 ± 0.34 | 0.122 (inactive)
O=S(=O)(Oc1cccc2ccccc12)c1ccc(F)cc1 | 0.832 ± 0.1 | 0.926 ± 0.096 | 1.12 ± 0.1 | 0.789 ± 0.036 | 1.06 ± 0.064 | 1.12 ± 0.096 | 0.999 (active)
COCCN1C(=O)CN(C2CCN(Cc3cc(OC)cc(OC)c3)CC2)C1=O | 0.918 ± 0.047 | 1.14 ± 0.11 | 0.881 ± 0.04 | 0.979 ± 0.051 | 1.09 ± 0.12 | 1.13 ± 0.13 | 1.01 (active)
COc1ccc(CNC(=O)c2cnc3n(c2=O)CCS3)cc1 | 1.21 ± 0.29 | 1.04 ± 0.055 | 2.54 ± 1.4 | 0.934 ± 0.038 | 1.1 ± 0.15 | 1.25 ± 0.19 | 1 (active)
CC1(C)CC(=O)c2c(nc3ccc(Br)cc3c2N)C1.Cl | 0.513 ± 0.035 | 1.08 ± 0.067 | 0.883 ± 0.053 | 0.771 ± 0.036 | 1.07 ± 0.12 | 1.11 ± 0.11 | 0.995 (active)
Br.O=S(=O)(c1ccc(-c2csc(Nc3ccc(F)cc3)n2)cc1)N1CCOCC1 | 0.769 ± 0.068 | 0.989 ± 0.075 | 2.17 ± 0.15 | 0.768 ± 0.096 | 0.948 ± 0.054 | 1.55 ± 0.1 | 0.997 (active)
